± gives the standard deviation of the averaged measurements. Over roughly 4,100 sequences, “arbitrary fluorescence units” has its median near 780; the highest 2% begin near 22,000. This excerpt belongs to a sample that is enriched for the highest values.

The target of this test is T1, ETS1 (UniProt P14921).
T1 sequence: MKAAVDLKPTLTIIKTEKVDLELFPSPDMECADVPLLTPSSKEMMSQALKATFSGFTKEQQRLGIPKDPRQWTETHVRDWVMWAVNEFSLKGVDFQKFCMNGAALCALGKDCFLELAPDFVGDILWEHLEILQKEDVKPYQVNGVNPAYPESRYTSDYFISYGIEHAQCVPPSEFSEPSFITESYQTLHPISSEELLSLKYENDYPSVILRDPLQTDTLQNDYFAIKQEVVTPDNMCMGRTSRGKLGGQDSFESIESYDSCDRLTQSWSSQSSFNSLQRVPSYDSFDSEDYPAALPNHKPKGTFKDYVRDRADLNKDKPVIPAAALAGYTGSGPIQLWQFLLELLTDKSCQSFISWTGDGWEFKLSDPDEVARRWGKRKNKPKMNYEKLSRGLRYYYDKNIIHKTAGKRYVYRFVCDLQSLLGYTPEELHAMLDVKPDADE
Kind of test: ETS1 binding intensity (PBM fluorescence), ETS1 alone (arbitrary fluorescence units); higher = stronger binding. The note with it: ETS1 concentration 1 nM; RUNX1 concentration 0 nM. How it is done:
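gcPBM on 36-bp genomic-derived probes (partner site mutated) containing one ETS1 site and no RUNX1 site. Recombinant human ETS1 (1 nM) was incubated alone or with RUNX1 (25 nM) and detected by anti-ETS1 antibody fluorescence. Values are medians over 4 replicate spots (not normalised). The probes sit in constant array flanks that are not printed.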
Take GACTGCGCCGGACGCGCCAGCCCTGCGCGATGACGT: the ETS1 binding intensity came out at 678.

TGGCTGTCACTTCCTGTCCCACTGTCGTTCCTGGGA came in with an ETS1 binding intensity of 20600.

The sequence CGTTTCCTGTCTGGGACTGCGCCCACGCGATCACGT registered an ETS1 binding intensity of 38800.

For TCCCTCCTTCCGCTCTGGTTTTGGGGTTGCTTGCTG, the ETS1 binding intensity is 6220.

With CCAACAGCAGCGCTACTCCCGGCCGCTTCCGCCTGG, the ETS1 binding intensity was found to be 748.

Sequence CGGCCTCTTCCGGTCACCTGGCCCGTCGCTGTCCCG came in with an ETS1 binding intensity of 17300.

Take GGCACTTCCGGTCCTGACCTGAAGCGCTCACCGTCA: the ETS1 binding intensity came out at 55000.

CCGCGTCCTCAGAGGTCCGGCCGGAAGTCACCTGAA: the ETS1 binding intensity worked out at 8340 ± 1500.

For the sequence ACAAAGTCAGTGGCAATGTGGAACGTCCGCCAAGAG, the ETS1 binding intensity turned out to be 384.

GCGGAGGGAAGCGGAAATACTTGCAGTGGGGGCGAC returned an ETS1 binding intensity of 3700.

On to CTCTTGGCGGACGTTCCACATTGCCACTGACTTTGT, for which the ETS1 binding intensity came out at 616.

Sequence CACTCCCCTCCCGAGGTCACACTTCCGGCGGCCACC came in with an ETS1 binding intensity of 7960.

In the case of CAACTCCGGCGCCCTCAGGCCACTTCCGCCTATGTA, the ETS1 binding intensity worked out at 4590.

In turn, GCCACTTCCGGTCACTCCCCTCAGCGGCCTCGCGCT had an ETS1 binding intensity of 39600.

In turn, CTGCCTTTCCTGCTAGGGTACAAATCACAGCCTTAG gave an ETS1 binding intensity of 1670.

With AACTTCCTTCCCGAGAGCCTGAAGCAGCCGTAGGCC, the ETS1 binding intensity was found to be 9120.

For the sequence TTTAAGGTTCATGCTGTACTCAGAACATCCTGTTCT, the ETS1 binding intensity turned out to be 1150.

In turn, CGGGTTAAACAGCAGCCGCGCCCACACTTCCGGGGT showed an ETS1 binding intensity of 2120.

In turn, TCCCGCTTCGGCCAACAGCCGGGCCACTTCCGGGGC had an ETS1 binding intensity of 2910.

As for TCCCCACACTTCCGGCCCCGCGCGCACAGCCGCACC, the ETS1 binding intensity turned out to be 25400.

CCGCGAACAGCAGAATTCCCGCCTTCCGCAGCCCGG returned an ETS1 binding intensity of 480 ± 6.2.

The sequence AGCACCAGTGTTGTCTCTGCTTCCGGTCCTTATGGT came in with an ETS1 binding intensity of 7490.

GGTCTCTGCTTCCGGTCCTTGGGGTAGCACCTCTGT yielded an ETS1 binding intensity of 32000.

TGGGGCTCTTCCTGCTTATGTGAGCACAGCACCTTG returned an ETS1 binding intensity of 4750.

CAGCCAGCGCACCTCCTCCTCAGCTTCCTCTGGTGC showed an ETS1 binding intensity of 620.

Sequence GATGAGGGCTTGCGCGCAAACAGCCCGGAAATGAGG yielded an ETS1 binding intensity of 1010.

With GGGGACCGGAAAGGGAGGGGTGGGCCGTAGGCGCCG, the ETS1 binding intensity was determined as 4430.

Take CGGCCGCCGTTTAGGGCGGCCCCGGAAGCGGGGCGC: the ETS1 binding intensity worked out at 531.

CAACAACCGGAAGTGGGGCGGGCCGTAGTACCCGCC: the ETS1 binding intensity was 35100.

GCACTCATTTCCTGTCCCCTGTAGTTTAAAGGTTTT: the ETS1 binding intensity was 19700.

TTGCATGTAGTTTAGGCTGTAGTTTCCTCCTGTAGT returned an ETS1 binding intensity of 534.

Regarding AGGCTCATTTCCTGTTTTCATGTAGTTTAGAGAAAA, the ETS1 binding intensity amounted to 24300.

Sequence TATATGCACAGGAAGTCCCTTACAACCTACTCTGTT displayed an ETS1 binding intensity of 3590.

For the sequence AGGACCGGAAGTGCCCGAGGGCGGCCGGAGAACGGT, the ETS1 binding intensity is 45500.

In turn, GGCGGGAGAGGAAGCCGGGCGGCCGAAGCTGCCTGT displayed an ETS1 binding intensity of 811.

In turn, AGAAGTGCAGTGGAGGAGGGCCGGAACGGTGACTAT gave an ETS1 binding intensity of 393.

In turn, CCATTCCTACGGCCTTCATTGCTGCATCCGGTGGAG returned an ETS1 binding intensity of 2480.

Turning to CTCTGGGAGGCCGCCGCTTTCCACCGGAAAGAGGGT, the ETS1 binding intensity came out at 555.

Consider AGGTACAACACCAGACGGTAGGCCAGGAAATCGCAG, for which the ETS1 binding intensity worked out at 407.

CTCCGCGCAGCCCCAGAGACCCTTGGGAAGTGTGGT came in with an ETS1 binding intensity of 320.

Regarding CTCGGCCAACGCGTGCTCCACTCGGAAGTGGTGCCG, the ETS1 binding intensity was 457.

CAAAGTGATGGGGGAAATGGTTGTAGTTTTGGGTGG: the ETS1 binding intensity stood at 514.

The sequence AACAGTACTTCCGGGGCAAGTGAGCGCCTACAAGGC gave an ETS1 binding intensity of 30400.

As for GTTGCAAAGGCGCCTACAACTACTTCCGCTTCTAGT, the ETS1 binding intensity stood at 4670.

As for CGTGTGAGGGGGCGCAAGGCAGCGGCAGCTTCCGCC, the ETS1 binding intensity was 830.

AAATGAGCGGAGGTTGAGCCCTACTTCCGGTGGTGC came in with an ETS1 binding intensity of 14100.

The sequence CTTCTACTTCCTGCCCCGCCCCCAGCTGTGCTCACA displayed an ETS1 binding intensity of 17900.

The sequence TGAGCCCTACTTCCGGTGGTGCTGTGCTCTGCCCCT came in with an ETS1 binding intensity of 29700.

Sequence GCTTGTCTTCCGGTTTCGTCGCCGCCGTAGGCGCAC showed an ETS1 binding intensity of 16700.

With TATTTCCTGTGCACAGAAGCAGCTGGGCCGAAGAGT, the ETS1 binding intensity stood at 34400.

Turning to TCGGGCTGCCGAAGAGCAGCTATTTCCTGTCTGCAC, the ETS1 binding intensity worked out at 5010.

AGTTTCCTGAACTCAGAGCACAGTTCTGGTGCAGAA: the ETS1 binding intensity was 6300.

With CCAGACCCGGCGGAACTACCGTGCCCTCAAGGCAGC, the ETS1 binding intensity amounted to 477.

As to TTCAGGTGACTTCCGGCCGGACCTCTGAGGACGCGG, the ETS1 binding intensity stood at 24100 ± 4200.

For the sequence ACGCGCGCGGGGGAGGTGGCTTCTTCCGGCCGGGCC, the ETS1 binding intensity amounted to 1860.

CCCGGAGGACGTCCGGCCTCTGTGAGCCGCCACCTT registered an ETS1 binding intensity of 4500.

In turn, CTCGGCCAGGAAGCACTGAGCCACTTCGGCATCGCA displayed an ETS1 binding intensity of 591.

For the sequence TGACAGACCCGGAAATAAGAGGAGACAACACACTTG, the ETS1 binding intensity is 4440.

As for GGCAGGAAAGAGCTGATGCATTTCAACAGCAGCCTG, the ETS1 binding intensity was determined as 477.

In turn, CCTGAGCGCCCGGAAGGAAGGCTGGGGTAGGTTGTC gave an ETS1 binding intensity of 756.

With GGAGGGGCTGGCCGGAAGTGAACCGAAGAGCACGCT, the ETS1 binding intensity came to 16700.

As for ACCAACCGGAAGTGATCGTGTCGTGGCCGAAGGAGG, the ETS1 binding intensity came to 32300.

For the sequence GTCGGAAGTGGCCGTGAGCCCAAGCCGAGGTCCCGG, the ETS1 binding intensity is 1130.

With TGCGCCAGCGGGAGGGAGCAGTTCCGGGTACGGTGC, the ETS1 binding intensity stood at 563.

With CAGGACCCCTGTACTCCGGGTGAAGCGGAAGCGCAG, the ETS1 binding intensity amounted to 667.

As for TTATCTGTCGTTCTTTTATGGGGTGGGCTTCCTCTG, the ETS1 binding intensity is 503.

On to GAGAAAGCAGCGCCCCAGCGCGCCTTCCGCCACGCC, for which the ETS1 binding intensity amounted to 328.

Turning to CTGACTTGTTGTAGTCTCTGCCACTTCCTGAGGTGT, the ETS1 binding intensity is 668.

For the sequence CAGTCTGGCCATGAGGTGCCACTTCCTCTCTGGTTT, the ETS1 binding intensity was 1550.

The sequence AGCCGCCACTTCCTGTCTCTGAGGGTGCATGCTCTT displayed an ETS1 binding intensity of 36000.

As to TAAAATTTCGGGAGGGGACTTGGTCCTTCCTGTTGC, the ETS1 binding intensity worked out at 735.

In the case of GCGCCCCGCTTCCGGGGCCGCCCTAAACGGCGGCCG, the ETS1 binding intensity was found to be 10100.

AGCAACCTACTACCCGGCGCCTGATTCACTTCCCTC: the ETS1 binding intensity amounted to 391.

The sequence CCCCGTTACGCCCATCCGGCTCCCGAATAGGGCGTC registered an ETS1 binding intensity of 2610.

For the sequence CTTACTATATTAACGCCGGTACACATCCGCCCGACA, the ETS1 binding intensity came to 1800.

As to ATTACATCCGGGCTCCGCGACACGCCCGAACCCCAA, the ETS1 binding intensity was 25300.

For the sequence CTTACGGCCTCGCGCCATGGGCAGTATCCGCCGCCA, the ETS1 binding intensity was determined as 328.

Take GATGGGCTGGGGATGTGGCCTGTTTGCCGCTGGCGA: the ETS1 binding intensity was determined as 361.

Sequence GGCTGCGACTTCCGGACTGCTCCTGGCCGCTGGGGG gave an ETS1 binding intensity of 22900 ± 1200.

GGCTGCGCCGGCTGGGGTGTTCCTCCGACTTCCGGA gave an ETS1 binding intensity of 1590.

Regarding CAGCCGACTTCCGGGGTGGGGCTTGCTGCCGCTGAG, the ETS1 binding intensity stood at 19300.

For the origin of these results see the supplement of paper PMC10681739.
